In PubChem BioAssay (NCI):
The panel holds about 79,000 compounds, 15% with a hit somewhere; the sample as a whole holds those more often. Active and inactive are the calls of the source. No stated cut-off is given here; in the data, active means growth inhibition above about 70%; inactive means the rest.

Test: NCI Yeast Anticancer Drug Screen. Data for the bub3 strain (AID 167)
Conditions: S. cerevisiae bub3 mutant strain, at 50.0 µM, hits give high values
Experimental: Growth inhibition of yeast strains with defined genetic alterations is measured as a screen for potential anti-cancer activity. Selected strains with alterations in DNA damage repair or cell cycle control were exposed to compounds and growth inhibition was measured relative to vehicle treated controls. The strain used in this assay is bub3

Q: Which growth inhibition does the source give for `Cc1cccc(NC(=O)CC(=O)N2N=C(N3c4ccccc4Sc4ccccc43)CC2c2ccccc2)c1` (stereo not given) here?
A: -5.35% (inactive)

Q: With `C=C(CN(C)C)C(=O)c1ccc(OC)cc1` as the compound, how does the growth inhibition read?
A: 2% (inactive)

Q: With `COc1cc(C2C3=C(COC3=O)OC(C)(C)Oc3cc4c(cc32)OCO4)cc(OC)c1OC` (stereo not given) as the compound, how does the growth inhibition read?
A: -8.8% (inactive)

Q: With `N#CC1=C(N)N(c2ccccc2)C(c2ccccc2)C1(C#N)C#N` (stereo not given) as the compound, how does the growth inhibition read?
A: -22.9% (inactive)

Q: With `COc1cc(C(OC(C)=O)OC(C)=O)c(Cl)cc1OC(C)=O` as the compound, how does the growth inhibition read?
A: -2.6% (inactive)

Q: Which growth inhibition does the source give for `N#Cc1c(-c2ccccc2)c(C#N)c(=O)n(N)c1N` here?
A: 23.1% (inactive)

Q: With `CCCCC(CC)CN(CC)CC` (stereo not given) as the compound, how does the growth inhibition read?
A: 2.8% (inactive)

Q: With `CCCCC(Nc1nncs1)Nc1nncs1` as the compound, how does the growth inhibition read?
A: 11.3% (inactive)

Q: With `O=[N+]([O-])c1ccccc1Sc1ccc2c3c(cccc13)CN(CCCO)C2` as the compound, how does the growth inhibition read?
A: 7.15% (inactive)

Q: With `CCOC(=O)c1ccccc1OCc1ccccc1` as the compound, how does the growth inhibition read?
A: 51.8% (inactive)

Q: With `CCCc1ccc(N=Cc2cc(OC)c(OC)c(OC)c2)cc1` as the compound, how does the growth inhibition read?
A: -8% (inactive)

Q: With `CC(=O)n1cc2cc([N+](=O)[O-])ccc2n1` as the compound, how does the growth inhibition read?
A: -1% (inactive)

Q: For `O=C(O)c1cc(-c2c(Cl)cccc2Cl)nc2cc3ccccc3cc12`, which growth inhibition is on record?
A: 36.4% (inactive)

Q: For `COc1ccc(CN2C(=S)SC(c3ccc(Cl)cc3)N2c2ccc(OC)cc2)cc1` (stereo not given), which growth inhibition is on record?
A: -1.35% (inactive)

Q: For `N#CC(C(=O)C(N)=O)c1nc2ccccc2s1` (stereo not given), which growth inhibition is on record?
A: -9.5% (inactive)

Q: Which growth inhibition does the source give for `c1scc2c1COCCOCCOCCOCc1cscc1COCCOCCOCCOC2` here?
A: -30.4% (inactive)

Q: With `OCC1=CC(c2ccccc2)(c2ccccc2)c2ccccc21` as the compound, how does the growth inhibition read?
A: 95.5% (active)

Q: With `CC1C(=O)C(O)CC2C1(C)CCC1C2(C)CCC2(C)C3CC(C)(C)CCC3(C)CCC12C` (stereo not given) as the compound, how does the growth inhibition read?
A: 5.45% (inactive)

Q: Which growth inhibition does the source give for `CC(=O)CC(=O)C(C)C.[Cu+2]` here?
A: -21.5% (inactive)

Q: With `Cc1no[n+]([O-])c1C(=O)NN` as the compound, how does the growth inhibition read?
A: -20.1% (inactive)

Q: For `NC1=NC(c2ccccc2)C2=C(N1)C(=O)N(c1ccc(Br)cc1)C2` (stereo not given), which growth inhibition is on record?
A: 7.7% (inactive)

Q: For `N#[N+]c1ccc2c(c1)C(=O)c1ccccc1-2`, which growth inhibition is on record?
A: 8.6% (inactive)

Q: Which growth inhibition does the source give for `NNC(=O)C(O)C(O)C(=O)NN` (stereo not given) here?
A: -8.05% (inactive)

Q: With `CCCCCCCC/C=C\CCCCCCCC(=O)Cl` as the compound, how does the growth inhibition read?
A: -8.85% (inactive)

Q: With `Cc1ccc2nc(Nc3nc(C)cc(C)n3)[nH]c2c1` as the compound, how does the growth inhibition read?
A: -17.8% (inactive)

Q: Which growth inhibition does the source give for `CN1C2CC(=O)CC1[C@@H]1OC(c3ccccc3)O[C@H]21` (stereo not given in full) here?
A: 17.6% (inactive)

Q: For `Oc1ccc(CN=Cc2ccccc2)cc1`, which growth inhibition is on record?
A: -15.6% (inactive)

Q: Which growth inhibition does the source give for `CN(Cc1ccccc1)C(OCc1ccccc1)c1ccccc1` (stereo not given) here?
A: 20.4% (inactive)

Q: With `CC1=CC(=O)C(C(C)C)CC1` (stereo not given) as the compound, how does the growth inhibition read?
A: -7.75% (inactive)

Q: Which growth inhibition does the source give for `CCC(O)CN(C)C` (stereo not given) here?
A: 0.85% (inactive)

Q: For `Nc1ncnc2c1c1c(=O)[nH]c(=O)[nH]c1n2C1OC(CO)C(O)C1O` (stereo not given), which growth inhibition is on record?
A: -7.55% (inactive)

Q: Which growth inhibition does the source give for `FC(F)(F)c1nc(=S)c2cn[nH]c2[nH]1` here?
A: 35.5% (inactive)

Q: With `CC(C)C(=O)C(F)(F)F` as the compound, how does the growth inhibition read?
A: 28.6% (inactive)

Q: For `COC(=O)c1ccc(C(=O)OC)c2nc3cc(Cl)ccc3nc12`, which growth inhibition is on record?
A: -10.6% (inactive)

Q: Which growth inhibition does the source give for `C=CC(Br)(CBr)CCC(Cl)C(C)C` (stereo not given) here?
A: 90.3% (active)

Q: For `ClC(=Nc1ccccc1)c1cc(N2CCOCC2)ccn1`, which growth inhibition is on record?
A: 19.1% (inactive)

Q: With `Cc1csc(-c2ccncc2)n1` as the compound, how does the growth inhibition read?
A: 20.5% (inactive)

Q: For `O=C(Nc1nc(C23CC4CC(CC(C4)C2)C3)cs1)c1cc2cc(Br)cc(Br)c2oc1=O`, which growth inhibition is on record?
A: -12.8% (inactive)

Q: Which growth inhibition does the source give for `CCOC(=O)c1cc(C)nc(Cl)c1[N+](=O)[O-]` here?
A: -3.45% (inactive)

Q: For `N#C/C(=C(/N)N1CCOCC1)N1CCOCC1`, which growth inhibition is on record?
A: 16.1% (inactive)
